Reference: PubChem BioAssay
Several values for one entry are separate records, joined by “and”; a condition that tells them apart may be missing. Identical values can stand only once.

Test: binders of probe aFGF2 on microarray, primary screen, stem cell growth factor project, biochemical, small-molecule microarray, fluorescence 635/667 (AID 1067);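 also: measures binding of biotinylated aFGF2 protein to printed compounds on slides; z-score merges feature fluorescence and signal-to-noise across triplicate slides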
Conditions: higher = more signal

Row | Structure (SMILES) | composite z-score
1 | C=CCN(CCCC)C(=O)C1N(c2ccc(CCO)cc2)C(=O)C2C(C(=O)O)C3C=CC21O3 (configuration not stated) | -0.156 and -0.061
2 | COC(=O)C1=C(C)N(Cc2ccccc2)C2=C3C(=O)N(c4ccccc4)C(=O)[C@@H]3[C@@](O)(C(=O)OC)C(=O)N2[C@@H]1c1ccccc1 | -0.118 and -0.137
3 | CCC[C@@H]1C[C@@]1(CCC)[C@@H](NC(=O)c1ccc(-c2ccccc2)cc1)c1cccc(Cl)c1 | 0.736 and -0.171
4 | C=CCN(C(=O)C(c1cccs1)N(C(=O)/C=C\C(=O)O)c1ccc(CCO)cc1)C(C)(C)C (configuration not stated) | -0.212 and -0.192
5 | C=CCN(Cc1ccccc1)C(=O)C1N(CCCCCCO)C(=O)C2C(C(=O)O)C3C=CC21O3 (configuration not stated) | -0.236 and -0.323
6 | COc1ccc(COC(=O)NN=C2C[C@@H](O)[C@@H](O)[C@@H]3[C@@H]4C(=O)N(C(C)(C)C)C(=O)[C@@H]4CC[C@H]23)cc1 | -0.0439
7 | O=C1NC(=O)C2C1C=CC(C(O)c1ccc([N+](=O)[O-])cc1)N2Nc1ccc(Cl)cc1Cl (configuration not stated) | -0.0044 and 0.115
8 | COC(=O)C1=C(C)N(Cc2ccccc2)C2=C3C(=O)CCC[C@@H]3[C@@](O)(C(=O)OC)C(=O)N2[C@@H]1c1ccccc1 | -0.122 and -0.0125
9 | C[N+](C)(C)CCCCNC(=O)[C@H]1C[C@H]2C(=O)N[C@@H](CCCC[N+](C)(C)C)C(=O)N2[C@H]1c1cccc(OCCO)c1 | -0.0744 and -0.149
10 | C=CCN(CCCCC)C(=O)C1N(c2ccc(CCO)cc2)C(=O)C2C(C(=O)O)C3C=CC21O3 (configuration not stated) | -0.154 and -0.179
11 | CC(C)C(=O)N[C@@H]1CCCN1C(=O)C=Cc1ccccc1 | -0.0781
12 | C[C@@H](ON=C1[C@H]2CCn3c(=O)n(-c4ccccc4)c(=O)n3[C@H]2[C@H](O)[C@@H]2O[C@H]12)c1cn([C@H](CO)Cc2ccccc2)nn1 | -0.113
